PubChem BioAssay AID1159580 (chemical genetic matrix, 2015)
Among all 5,500 compounds or so, about 2,000 (36%) were called active. About 18% were inconclusive and are not listed. Cut-off read from the data, not from the text of the source: active = normalized growth mostly below about 0.91 (no sharp cut-off); inconclusive = no clear call, values can overlap the other calls; inactive = mostly above about 0.92. The list shows a part of the results.

Assay: chemical genetic growth profiling, strain panel (AID 1159580);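 note: tested at 20 µM; growth read once vehicle control cultures reached saturation at 30 °C; 1 = growth at the plate median or of vehicle wells; lower values mean less growth of the strain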
Conditions: growth OD

Measured: normalized growth

C=C1C(C)C2C(Cc3ccccc3)NC(=O)C23OC(=O)/C=C/C(=O)CCCC(C)C/C=C/C3C1O (stereo unspecified)
active: S. cerevisiae deletion strains, locus YDR388W, hits give low values 0.908 | S. cerevisiae deletion strains, locus YGR229C, strain SMI1, hits give low values 0.609 | S. cerevisiae deletion strains, locus YHR030C, strain SLT2, hits give low values 0.652 | S. cerevisiae deletion strains, locus YLR262C, strain YPT6, hits give low values 0.597 | S. cerevisiae deletion strains, locus YMR307W, strain GAS1, hits give low values 0.586 | S. cerevisiae deletion strains, locus YNL298W, strain CLA4, hits give low values 0.896 | S. cerevisiae deletion strains, locus YNL307C, strain MCK1, hits give low values 0.841 | S. cerevisiae deletion strains, locus YPR163C, strain tif3, hits give low values 0.884
inactive: S. cerevisiae deletion strains, locus YAL013W, strain DEP1, hits give low values 0.981 | S. cerevisiae deletion strains, locus YBR021W, strain FUR4, hits give low values 0.956 | S. cerevisiae deletion strains, locus YBR229C, strain ROT2, hits give low values 1.01 | S. cerevisiae deletion strains, locus YCL029C, strain bik1, hits give low values 1.01 | S. cerevisiae deletion strains, locus YDL035C, strain GPR1, hits give low values 0.952 | S. cerevisiae deletion strains, locus YDL074C, strain BRE1, hits give low values 0.987 | S. cerevisiae deletion strains, locus YDL101C, strain DUN1, hits give low values 1.01 | S. cerevisiae deletion strains, locus YDL134C, strain PPH21, hits give low values 0.984 | S. cerevisiae deletion strains, locus YDL185W, strain tfp1, hits give low values 1.02 | S. cerevisiae deletion strains, locus YDL192W, strain arf1, hits give low values 0.994 | S. cerevisiae deletion strains, locus YDR101C, strain arx1, hits give low values 1 | S. cerevisiae deletion strains, locus YDR150W, strain NUM1, hits give low values 0.985 | S. cerevisiae deletion strains, locus YDR162C, strain NBP2, hits give low values 0.912 | S. cerevisiae deletion strains, locus YDR318W, strain mcm21, hits give low values 0.958 | S. cerevisiae deletion strains, locus YDR502C, strain sam2, hits give low values 0.998 | S. cerevisiae deletion strains, locus YEL061C, strain CIN8, hits give low values 1.01 | S. cerevisiae deletion strains, locus YER110C, hits give low values 1.01 | S. cerevisiae deletion strains, locus YER155C, strain BEM2, hits give low values 0.995 | S. cerevisiae deletion strains, locus YER167W, strain BCK2, hits give low values 0.974 | S. cerevisiae deletion strains, locus YGL078C, strain dbp3, hits give low values 0.99 | S. cerevisiae deletion strains, locus YGL086W, strain mad1, hits give low values 0.998 | S. cerevisiae deletion strains, locus YGL248W, strain PDE1, hits give low values 0.973 | S. cerevisiae deletion strains, locus YGR078C, strain PAC10, hits give low values 0.864 | S. cerevisiae deletion strains, locus YGR135W, strain pre9, hits give low values 0.99 | S. cerevisiae deletion strains, locus YGR252W, strain gcn5, hits give low values 0.966 | S. cerevisiae deletion strains, locus YHR079C, strain IRE1 (second series), hits give low values 1.01 | S. cerevisiae deletion strains, locus YHR094C, strain hxt1, hits give low values 1 | S. cerevisiae deletion strains, locus YHR129C, strain ARP1, hits give low values 0.972 | S. cerevisiae deletion strains, locus YHR200W, strain rpn10, hits give low values 1.01 | S. cerevisiae deletion strains, locus YIL066C, strain RNR3, hits give low values 0.988 | S. cerevisiae deletion strains, locus YIL073C, strain SPO22, hits give low values 0.815 | S. cerevisiae deletion strains, locus YIL125W, strain kgd1, hits give low values 0.99 | S. cerevisiae deletion strains, locus YIR030C, strain dcg1, hits give low values 1.01 | S. cerevisiae deletion strains, locus YJL095W, strain BCK1, hits give low values 1.01 | S. cerevisiae deletion strains, locus YJL134W, strain LCB3, hits give low values 1 | S. cerevisiae deletion strains, locus YJL168C, strain set2, hits give low values 1.01 | S. cerevisiae deletion strains, locus YJL187C, strain SWE1 (second series), hits give low values 1.01 | S. cerevisiae deletion strains, locus YJR043C, strain POL32, hits give low values 0.975 | S. cerevisiae deletion strains, locus YJR075W, strain HOC1, hits give low values 1.03 | S. cerevisiae deletion strains, locus YKL009W, strain mrt4, hits give low values 1.02 | S. cerevisiae deletion strains, locus YKL068W, hits give low values 0.993 | S. cerevisiae deletion strains, locus YKL085W, strain MDH1 (second series), hits give low values 0.977 | S. cerevisiae deletion strains, locus YKL085W, strain MDH1, hits give low values 0.977 | S. cerevisiae deletion strains, locus YKL190W, strain CNB1, hits give low values 1 | S. cerevisiae deletion strains, locus YKR001C, strain vps1, hits give low values 0.935 | S. cerevisiae deletion strains, locus YLR039C, strain RIC1, hits give low values 0.893 | S. cerevisiae deletion strains, locus YLR058C, strain SHM2, hits give low values 1.01 | S. cerevisiae deletion strains, locus YLR102C, strain apc9, hits give low values 1.01 | S. cerevisiae deletion strains, locus YLR268W, strain sec22, hits give low values 1.03 | S. cerevisiae deletion strains, locus YLR330W, strain CHS5, hits give low values 0.988 | S. cerevisiae deletion strains, locus YLR342W, strain FKS1 (second series), hits give low values 0.805 | S. cerevisiae deletion strains, locus YLR371W, strain rom2, hits give low values 1.02 | S. cerevisiae deletion strains, locus YLR418C, strain cdc73, hits give low values 0.94 | S. cerevisiae deletion strains, locus YML016C, strain PPZ1, hits give low values 1 | S. cerevisiae deletion strains, locus YML032C, strain rad52, hits give low values 1.01 | S. cerevisiae deletion strains, locus YML124C, strain tub3, hits give low values 1.01 | S. cerevisiae deletion strains, locus YMR078C, strain ctf18, hits give low values 1.01 | S. cerevisiae deletion strains, locus YMR223W, strain ubp8, hits give low values 0.986 | S. cerevisiae deletion strains, locus YMR263W, strain SAP30, hits give low values 1 | S. cerevisiae deletion strains, locus YNL067W, strain RPL9B, hits give low values 0.975 | S. cerevisiae deletion strains, locus YNL128W, strain TEP1, hits give low values 0.973 | S. cerevisiae deletion strains, locus YNL153C, strain GIM3, hits give low values 0.989 | S. cerevisiae deletion strains, locus YNL233W, strain BNI4, hits give low values 1.02 | S. cerevisiae deletion strains, locus YNL250W, strain rad50, hits give low values 1.01 | S. cerevisiae deletion strains, locus YNL271C, strain bni1, hits give low values 0.96 | S. cerevisiae deletion strains, locus YNL322C, strain KRE1, hits give low values 1.01 | S. cerevisiae deletion strains, locus YNR052C, strain pop2, hits give low values 1.01 | S. cerevisiae deletion strains, locus YOL006C, strain TOP1, hits give low values 0.79 | S. cerevisiae deletion strains, locus YOL012C, strain htz1 0.448 | S. cerevisiae deletion strains, locus YOL147C, strain pex11, hits give low values 1 | S. cerevisiae deletion strains, locus YOR061W, strain CKA2, hits give low values 0.996 | S. cerevisiae deletion strains, locus YOR069W, strain VPS5, hits give low values 1 | S. cerevisiae deletion strains, locus YOR136W, strain idh2, hits give low values 0.991 | S. cerevisiae deletion strains, locus YOR144C, strain elg1, hits give low values 1 | S. cerevisiae deletion strains, locus YOR184W, strain ser1, hits give low values 0.992 | S. cerevisiae deletion strains, locus YOR316C, strain cot1, hits give low values 1.01 | S. cerevisiae deletion strains, locus YPL055C, strain LGE1, hits give low values 0.97 | S. cerevisiae deletion strains, locus YPL241C, strain CIN2, hits give low values 1 | S. cerevisiae deletion strains, locus YPR119W, strain clb2, hits give low values 1 | S. cerevisiae deletion strains, locus YPR141C, strain kar3, hits give low values 1.01 | S. cerevisiae deletion strains, locus YPR167C, strain met16, hits give low values 1.01 | S. cerevisiae deletion strains, strain wtn01, hits give low values 0.983 | S. cerevisiae strains, strain wild type, hits give low values 0.966
